Results: the supplement of paper PMC6555819

Key:
Assay in all cases: PBM binding z-score (relative to random genomic background probes); higher = stronger binding; sequences stand for … in GC…GCGATTGACAGCGTAGAATGAAGG
[1] = tested on: PPARg:RXRa DBDmut IVT, anti-RXR (DBD mutation: RXRa K156A/R161A, NR concentration 270 nM, RXRa partner concentration 90 nM)
Outline: (§1)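 Antibodies against each partner of ligand-free nuclear receptor dimers (one per run) detected binding on custom Agilent 4×180K protein-binding microarrays after 1 h incubation. The double-stranded probes had 34-nt variable regions carrying direct-repeat seeds, single-nucleotide variants, half-site ablations and random human genomic background sequences. Binding z-scores, from regression-normalized fluorescence, use the random background probes as reference.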

[2] = tested on: PPARg:RXRa IVT, anti-PPARg (NR concentration 270 nM, RXRa partner concentration 90 nM)
Outline: as §1

[3] = tested on: PPARg DBDmut:RXRa IVT, anti-PPARg (DBD mutation: PPARg1 K132A/R137A, NR concentration 270 nM, RXRa partner concentration 90 nM)
Outline: as §1

[4] = tested on: PPARg DBDmut IVT, anti-PPARg (DBD mutation: PPARg1 K132A/R137A, NR concentration 270 nM)
Outline: as §1

[5] = tested on: PPARg homodimer (NR concentration 180 nM)
Outline: as §1

[6] = tested on: PXR:RXRa (NR concentration 270 nM, RXRa partner concentration 90 nM)
Outline: as §1

[7] = tested on: PXR homodimer (NR concentration 270 nM)
Outline: as §1

[8] = tested on: RARa:RXR (NR concentration 270 nM, RXRa partner concentration 90 nM)
Outline: as §1

[9] = tested on: RARa homodimer (NR concentration 270 nM)
Outline: as §1

[10] = tested on: RARb:RXRa (NR concentration 270 nM, RXRa partner concentration 90 nM)
Outline: as §1

Sequence	PBM binding z-score [1]	PBM binding z-score [2]	PBM binding z-score [3]	PBM binding z-score [4]	PBM binding z-score [5]	PBM binding z-score [6]	PBM binding z-score [7]	PBM binding z-score [8]	PBM binding z-score [9]	PBM binding z-score [10]
TCATATAGGTAAATGCTAGATGAAAGTCCGATCT	3.61	1.84	0.931	1.42	-0.0567	0.422	0.0659	0.328	0.951	0.201
TCGAGTAGGTTAGTAGGGGCATTCAGCCAACATA	2.98	3.4	0.408	0.00263	0.668	0.244	0.000181	0.287	0.25	0.637
CCTACTGGGCCAACGTCATTGATCAGTCAAAGCA	3.87	4	-0.653	-0.52	0.534	-0.583	-0.509	0.0251	-0.369	-0.00134
TCTCGGAGGACACGAAAGGTCAGAGCCCGACATC	1.33	1.82	-0.244	-0.279	3.83	3.99	0.732	4.46	1.38	4.29
TCATATGGGTAAATGCTAGGTGAAAGTCCGATCT	2.91	2.07	0.703	0.469	-0.0354	0.217	-0.0586	0.519	-0.166	0.208
GCAGACAGGTGAAACGCATGTAACTCAGGGTGGC	0.516	0.404	-1.74	-0.927	-0.716	-0.307	-0.659	-0.0582	-0.606	0.532
GCTAGTAGGCCATTTGGGTCACTCAATGACGGGC	5.94	5.02	-0.157	-0.997	0.311	0.202	-0.242	0.598	-0.704	1.47
AGTCAAAGTTCACTAGGTAACGTAGGATTCAGCT	2.76	4.99	0.535	0.509	2.04	3.89	2.85	2.82	0.778	4.83
ATCTCTAGGTAAAGATAGTCCAGTGAATGCAAAT	2.01	1.66	1.44	0.736	0.414	-0.159	0.523	-0.259	0.93	-0.257
CAAACTAGGTCAAAGCTCAAAGTCGAGCCAACCA	8.73	8.57	5.63	0.922	1.88	1.33	0.241	2.86	0.284	3.84
CGAACTAGGTGAAGGACAGTGAATCTCCGCACGC	7.22	6.69	0.351	1.02	-0.373	-0.343	-0.341	-0.0643	-0.232	0.792
CAAATTAGGTCACGAAAGGTCAAAGTCGAATGAC	8.68	8.9	4.28	2.39	5.32	7.26	2.64	7.69	3.07	5.8
GCAGACAGGTGAAACTCAGGTAACTCAGGGTGGC	0.904	0.656	-0.318	-0.994	-0.214	0.118	-0.356	0.625	-0.536	0.901
ACTAGCAGGCCAAGTGTGGGTCACTCAAACAAAG	2.05	2.79	-0.334	-0.527	0.309	0.546	-0.107	1.35	-1.55	1.79
GCTAGTTGGTCAGTAACAGGTCACACACCGGTCG	0.713	1.57	-0.131	0.285	1.45	1.85	0.169	2.32	1.15	2.24
CCTACTGGGCCATCAGGTCAATGATATCAACGTT	4.61	5.43	0.416	0.266	1.14	1.16	0.0872	1.6	-0.0644	2.19
TCTATTAGTTGATTAGTGCAACCGAAACAGCGGA	1.81	0.352	1.1	1.5	0.86	0.603	0.441	0.464	1.06	0.332
ATCTCTAGGTAAGACTCACTTCAGTGAAGAACGC	1.59	1.19	0.772	1.01	0.77	-0.228	0.171	-0.265	0.334	-0.0456
CAAACTAGGTCCAAGGTCAAAGTCGAGCCAACCA	2.64	4.91	0.406	0.226	1.83	3.7	1.57	3.71	1.6	3.51
GGTTGTAGATCAAGGTTAAGAAAGACTAAGCTAA	0.74	1.03	0.337	0.177	1.28	0.988	0.866	1.16	1.7	1.17
TCTAGTTGGTCAGGGAGGTCACACACGACGGGTA	2.21	3.14	0.418	0.586	2.66	4.14	1.55	4.2	1.51	3.63
GTACCAAGGCGAATAGGTCGTTGATGAGTAGGCG	-0.264	-0.208	-0.611	-1.17	-0.305	-0.106	-0.0295	0.507	-0.623	0.291
CATACAGGGTCAGCTAGTCCAGAGTAGGGACGGC	1.14	2.25	0.656	0.108	1.92	2.36	-0.00687	2.91	0.913	3.94
GCTAGTTGGTCAGTAAAACGTCACACACCGGTCG	0.256	0.168	0.0879	-0.472	-0.368	-0.432	-0.66	-0.372	-0.12	0.305
CGTTACGGGTCACTGACAGGTTATAGCATTTGGA	3.65	3.74	0.269	0.284	2.14	3.75	-0.254	4.61	0.338	3.93
